The results in this text go back to PubChem BioAssay AID1645855 (Buhrlage Lab, Dana-Farber Cancer Institute and Novartis …, 2021).

Structures are written as SMILES. In all, about 47,000 compounds went through this assay and about 3,100 (6.6%) were called active. No stated cut-off is given here; in the data, active means inhibition above about 30%; inactive means the rest. This excerpt belongs to a sample that is enriched for actives.

Ubiquitin carboxyl-terminal hydrolase 17-like protein 5 (Homo sapiens), sequence (A8MUK1 whole entry, looked up): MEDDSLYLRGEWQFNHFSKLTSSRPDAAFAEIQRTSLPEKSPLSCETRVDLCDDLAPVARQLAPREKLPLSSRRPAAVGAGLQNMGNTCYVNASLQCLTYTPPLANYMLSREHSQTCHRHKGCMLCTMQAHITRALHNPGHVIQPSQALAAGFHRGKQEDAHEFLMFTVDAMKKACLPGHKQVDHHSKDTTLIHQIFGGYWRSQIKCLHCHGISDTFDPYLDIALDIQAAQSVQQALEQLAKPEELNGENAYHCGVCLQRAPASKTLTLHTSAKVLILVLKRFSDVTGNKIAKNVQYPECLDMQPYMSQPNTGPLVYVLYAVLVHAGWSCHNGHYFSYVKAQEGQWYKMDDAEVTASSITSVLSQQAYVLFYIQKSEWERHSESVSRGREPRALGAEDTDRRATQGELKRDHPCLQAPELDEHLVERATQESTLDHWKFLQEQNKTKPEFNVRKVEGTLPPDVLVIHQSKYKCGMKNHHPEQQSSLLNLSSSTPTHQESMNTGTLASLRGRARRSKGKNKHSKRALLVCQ

The test concerns the target Ubiquitin carboxyl-terminal hydrolase 17-like protein 5 (Homo sapiens) (UniProt A8MUK1). Briefly: blocks human USP17 ubiquitin-rhodamine cleavage (AID 1645855). The settings on record: purified USP17, Ub-rhodamine cleavage fluorescence, 3 h; at 50 µM; stronger effect = higher value.
For the compound `COc1ccc(NC(=O)c2c(N3CCCC3=O)c3cc(F)ccc3n2C)cc1Cl`, the inhibition – broadly, the relative decrease from the control value, in per cent – was -15.2% (inactive).
Under `CC(=O)Nc1ccc(C(=O)CSc2nc3ccc(C)cc3[nH]2)cc1` stands 12.1% (inactive).
Under `COCCn1c(=O)[nH]c2cc(C(=O)NCc3ccc(Cl)cc3)ccc2c1=O` stands 0.361% (inactive); under `CCC(=O)NC(=NCCc1c[nH]c2ccc(Cl)cc12)Nc1nc(C)cc(C)n1`, 43.9% (active); under `CCc1cccc(C)c1NC(=O)Cn1nc2ccc(C(=O)NCc3ccccc3)cn2c1=O`, 16.4% (inactive).
For the compound `Cc1ccn2cc(-c3ccc(NS(=O)(=O)c4cc(C)c(C)cc4C)cc3)nc2n1`, the inhibition was -32.9% (inactive).
Under `CNc1nc(C2CCCN(C)C2)nc2c1CCN(C(=O)Cc1c[nH]c3ccccc13)C2` (stereo not drawn) stands -1.33% (inactive); under `Cc1nn(-c2ccc(F)cc2F)c2c1C(C(=O)c1ccc3c(c1)OCO3)CC(=O)N2` (stereo not drawn), 9.19% (inactive); under `O=C(Nc1ccc2cn[nH]c2c1)c1cnn(-c2ccccc2)n1`, 38.2% (active).
For the compound `CCCOc1ccc(C2CN3C(=O)N(c4cccc(C(C)=O)c4)C(=O)[C@]3(C)c3[nH]c4ccccc4c32)cc1OCC` (stereo partly drawn), the inhibition was 2.94% (inactive).
The result for `COc1ccc(F)c([C@@H]2NC(=O)CC[C@H]2NCc2cccc(O)c2)c1` reads -6.39% (inactive); that for `COc1ccccc1Cc1cnc(C2CCCN(C(=O)c3ccnc(C)n3)C2)o1` (stereo not drawn), -2.9% (inactive); that for `COc1ccc(CCNc2ncnc3c2cnn3Cc2ccccc2)cc1OC`, -18.7% (inactive).
Under `O=C(NCCc1ccccc1)c1cc2c(s1)CS(=O)(=O)C2` stands 6.74% (inactive); under `Cc1cccc(NC(=O)Cn2c(C)ccc(NC(=O)Nc3cccc(C)c3)c2=O)c1`, 14% (inactive).
On to `Cn1c(CCN2CCCC2)nc2cc(NS(=O)(=O)c3ccccc3)ccc21`, for which the inhibition is 60.7% (active).
Take `CC(=O)c1ccc(NC(=O)C(C)Sc2nnc(COc3ccc(C)cc3)n2Cc2ccccc2)cc1` (stereo not drawn): the inhibition was 7.66% (inactive).
The result for `CSc1cccc(NC(=O)CC(=O)Nc2ccc3nc4n(c(=O)c3c2)CCCCC4)c1` reads 34.4% (active); that for `CC(C)(C)C(=O)Nc1ccc(SCc2nnc(-c3ccccc3)o2)cc1`, 2.2% (inactive).
Under `CC(C)OCCCn1c(=O)c2ccccc2n2c(CCC(=O)NCCN3CCN(c4cccc(Cl)c4)CC3)nnc12` stands 8.41% (inactive); under `Cc1cc(=O)oc2c(C)c(OC(C)C(=O)NCc3ccncc3)ccc12` (stereo not drawn), -11.3% (inactive); under `COc1cc(Cl)ccc1-c1nc(-c2cccc(C(=O)N3CCCC3)c2)no1`, 8.98% (inactive).
On to `CCOc1ccc2nc(NC(=O)CN3CCC(C(N)=O)CC3)sc2c1`, for which the inhibition is -0.089% (inactive).
Under `Cc1c(Cc2ccccc2)sc(NC(=O)c2cccnc2)c1C(N)=O` stands 10.7% (inactive); under `CC(Oc1ccccc1)C(=O)Nc1ccc(-c2cn3cccnc3n2)cc1` (stereo not drawn), 41.4% (active); under `COc1ccc(CNC(=O)Cn2ncc3ccc(C)cc32)cc1`, 16.8% (inactive).
Take `Cc1cc2oc(C(=O)Nc3ccc4c(c3)NC(=O)CO4)c(C)c2cc1Cl`: the inhibition is 11.8% (inactive).
The result for `Cc1ccc(NC(=O)c2ccc3c(c2)N(S(C)(=O)=O)CC3)cc1C` reads -24.5% (inactive); that for `COc1cccc(CCNC(=O)Cc2cc(-c3ccc(C)cc3)on2)c1`, -2.69% (inactive).
Under `COc1cccc(C2C(C(=O)Nc3ccccc3C)=C(C)Nc3ncnn32)c1OCc1ccccc1` (stereo not drawn) stands -19.2% (inactive); under `CCOc1ccc(NC(=O)Cn2cc(C(=O)c3ccc(Cl)cc3)c(=O)c3cc(OC)ccc32)cc1`, 57.1% (active); under `Cc1cc(-c2cncnc2-c2ccc(CNC(=O)Cc3ccccc3C)cc2)on1`, 18.8% (inactive).
The result for `COc1ccc(C(=O)Nc2ccc(N)cn2)cc1` reads 12% (inactive); that for `COCCn1c(=O)[nH]c2cc(C(=O)NCCNc3ccc([N+](=O)[O-])cc3C#N)ccc2c1=O`, 53.7% (active); that for `CNc1nc2c(c(=O)n1-c1ccccc1)CN(C(=O)c1ccc3ccccc3c1)CC2`, 1.41% (inactive).
`CNc1nc2c(c(=O)n1-c1ccccc1OC)CCN(C(=O)N1CCOCC1)C2`: the inhibition was -2.32% (inactive).
The result for `COc1ccc(NC(=O)c2cc(=O)[nH]c3ccccc23)cc1S(=O)(=O)N1CCOCC1` reads -3.19% (inactive).
Under `COc1ccc(-c2ocnc2C(=O)NCc2ccc(OC)c(OC)c2)cc1` stands -0.808% (inactive).
The result for `COc1cccc(O[C@@H]2C[C@@H](NC(=O)c3ccnn3C)[C@H](N3CCCC3)[C@H]2O)c1` reads -13.7% (inactive); that for `CC(C)[C@H](NC(=O)N1CCn2c1nc1ccccc12)C(=O)NCCc1ccccc1`, -12.9% (inactive); that for `O=C(COc1cccc2ccc(N3CCC(Cc4ccccc4)CC3)nc12)NCc1ccc(F)cc1`, 35.1% (active).
Turning to `O=C(CSc1ncnc2c1oc1ccccc12)NC1CCCC1`, the inhibition was 61.3% (active).
Under `CC(=O)N1CCc2cc(S(=O)(=O)Nc3ccccc3N3CCN(C)CC3)ccc21` stands -8.21% (inactive).
Under `CC1=N[C@@]2(CC[C@@H]3CN(C(=O)Nc4ccccc4C)C[C@@H]32)C(=O)N1CC1CC1` stands -23.9% (inactive).
Under `Cn1c(=O)c(N2CCC(C(=O)NCc3ccc(F)cc3)CC2)nc2cccnc21` stands 16.8% (inactive).
For the compound `O=S(=O)(NCc1nc2cccnc2n1C1CC1)c1ccccc1F`, the inhibition is 9.68% (inactive).
For the compound `CCC(=O)c1ccc(OCC(=O)Nc2ccc3nc(C)sc3c2)cc1`, the inhibition was 5.34% (inactive).
The result for `O=C(CNc1ccc(OC2CCCC2)cc1)N1CCNC1=O` reads 11.8% (inactive).
Under `FC(F)(F)Oc1ccc2[nH]c3c(c2c1)CNCC3` stands 7.52% (inactive); under `CNC(=O)C1CCN(c2nc3ccc(-c4ccccc4F)nc3s2)CC1`, 15.7% (inactive); under `CC(C)NC(=O)CN1C(=O)CC(C)Sc2ccc(S(=O)(=O)N3CCCCC3)cc21` (stereo not drawn), 43.8% (active).
Under `COc1ccc(CCNC(=O)Cn2c(=O)n(CC3CCC(C(=O)NC4CCCC4)CC3)c(=O)c3ccccc32)cc1OC` (stereo not drawn) stands 9.89% (inactive); under `CCOc1ccc2c(c1)c(=O)c(C(=O)c1ccccc1)cn2CC(=O)Nc1ccc(OC)cc1`, -0.53% (inactive); under `O=c1c2cnc(N3CCOCC3)nc2ccn1CCc1ccccc1`, 71.6% (active).
`Cc1ccccc1CNC(=O)Cn1c(=O)ccn(Cc2ccc(F)cc2)c1=O`: the inhibition was 42.9% (active).
Under `O=C(Cc1cccc(C(F)(F)F)c1)Nc1cccn2ncnc12` stands -3.85% (inactive).
Regarding `COc1ccc(-c2nc3c(c(=O)c4ccccc4n3C)c(=O)n2CCc2ccc(OC)c(OC)c2)cc1`, the inhibition was 7.74% (inactive).
As to `COc1cc(C(=O)Nc2ccc(-c3nc4cnccc4o3)cc2)cc(OC)c1OC`, the inhibition was -3.38% (inactive).
Under `COc1cc(Cl)c(NC(=O)c2cc(-c3ccccn3)n[nH]2)c(OC)c1` stands 47.4% (active); under `O=C(Cc1c[nH]c2ccccc12)N1CCc2cc(-c3ccno3)ccc21`, -26.7% (inactive); under `Cc1cc(F)ccc1NC(=O)Cc1n[nH]c(Cc2ccccc2)n1`, -9.74% (inactive).
The result for `CS(=O)(=O)c1cnc(N2CCCCC2)nc1C1CCN(C(=O)CCc2ccco2)CC1` reads 5.15% (inactive); that for `Fc1ccc(-n2cc(-c3ccccc3)c3c(NCc4ccco4)ncnc32)cc1`, -3.63% (inactive).
Under `CN1CCc2c(sc3nc(SCCc4ccccc4)n(-c4ccccc4)c(=O)c23)C1` stands 41.9% (active); under `O=C(CNC(c1ccccc1)c1ccccc1)Nc1ccc(F)cc1`, 3.76% (inactive).
In the case of `O=C(CN1C(=O)C2CCCC2=Nc2ccccc21)Nc1ccc(F)cc1F` (stereo not drawn), the inhibition is 59.2% (active).
As to `Cc1ccc(NS(=O)(=O)c2cc3n(c2)CCCNC3=O)c(F)c1`, the inhibition is -11.3% (inactive).
Under `Cc1cc2nc(N3CCOCC3)n(CC(=O)Nc3ccccc3F)c(=O)c2n1C` stands 36% (active).
Under `C=C1CCC2[C@](C)(CCC[C@]2(C)C(=O)OC)[C@H]1CCc1ccoc1CNCC(=O)O` (stereo partly drawn) stands 28% (inactive); under `COc1ccc(N2CCN(Cc3cc(=O)oc4cc(O)ccc34)CC2)cc1`, 4.8% (inactive).
The result for `Cc1ccccc1-c1nc(-c2cccc(OCC(=O)N3CCOCC3)c2)no1` reads 48.9% (active); that for `O=C(NC1CCCC1)C1c2cc(Br)ccc2OCC(=O)N1C1CCCC1` (stereo not drawn), -0.00685% (inactive); that for `Cc1c(N2CCN(S(=O)(=O)c3ccc(C(C)C)cc3)CC2)c(=O)n(C)c(=O)n1C`, -2.36% (inactive).
For the compound `Cc1nc(C2CCCN2)nc2c1CCC(=O)N2CC1CCCCC1` (stereo not drawn), the inhibition is 3.63% (inactive).
The result for `CNc1nc2c(c(=O)n1-c1ccccc1)CCN(S(C)(=O)=O)C2` reads 4.69% (inactive); that for `CCN1C[C@@]23CN(C(=O)c4ccc(OC)cc4)C[C@@H](C[C@@H]2S1(=O)=O)O3`, 0.859% (inactive).
Under `COc1ccc(CNC(=O)c2ccccc2N2C(=O)N3CCc4c([nH]c5ccccc45)[C@@]3(C)C2=O)cc1` stands 56.3% (active).
Under `O=C(c1cc(Cl)ccc1F)N1CCC(c2nc(C3CC3)n[nH]2)CC1` stands -2.96% (inactive); under `Cc1noc(C2(NC(=O)Cc3ccccc3C)CCCCC2)n1`, -5.54% (inactive); under `Cc1nc2ccccc2c(=O)n1CC(=O)N1CCCc2ccccc21`, 4.34% (inactive).
Take `Cc1nnc(OCC(=O)Nc2ccc(OC(F)(F)F)cc2)c2ccccc12`: the inhibition is 77.7% (active).
The result for `COc1ccccc1NC(=O)C1=C(C)Nc2ncnn2C1c1ccc(C)o1` (stereo not drawn) reads 0.179% (inactive).
The result for `CC(C)n1cnc(-c2cc(C(=O)NC3CC3)c3ccccn23)c1` reads -51.2% (inactive).
The result for `O=C(CCc1csc(NC(=O)c2ccc(=O)[nH]c2)n1)NCCc1c[nH]c2ccccc12` reads 36.5% (active); that for `CCCSc1nc(NCC2CCCO2)c2c3c(sc2n1)COC(C)(C)C3` (stereo not drawn), -37.2% (inactive).
For `CNC(=O)c1cc(-c2ccccc2)c(N2CCOCC2)s1`, the inhibition was 2.58% (inactive).
With `CCN1[C@H]2CCN(C(=O)C3(C#N)CC3)CC[C@@H]2Oc2ccccc2S1(=O)=O`, the inhibition is -12.7% (inactive).
On to `O=C(c1cc2ccccc2[nH]1)N1CCCC2(COCCN(c3cccnc3)C2)C1` (stereo not drawn), for which the inhibition was 16.4% (inactive).
